“And” between values parts separate entries of the source, which are not always exact repeats. Equal values may be shown once. A number with no mark means an inactive call.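 How the source made its calls: active = AUC reduced over 20% with Padj below 0.05 in at least 2 of 3 replicates; inactive = otherwise.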
Legend:
[1] = test system: Roseburia intestinalis; experiment: growth AUC relative to DMSO control (median of replicates) (fraction); higher = more growth (less inhibition), active = hit call of the paper; details: 20 µM; 24 h
Outline: (§1)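 Area under the growth curve was normalised to the plate median of solvent-only wells, except on the industrial chemical plate, where row and column medians were used. Curves came from gut bacterial monocultures grown anaerobically at 37 °C in mGAM with 20 µM compound (1% DMSO), starting at OD600 0.05 and read at OD600 every hour for 24 h. The minimum OD of each curve was set to 0, and values are medians of three biological replicates grown on separate days.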

[2] = test system: Streptococcus salivarius; experiment: as above; details: 20 µM; 24 h
Outline: as §1

| Compound | growth AUC [1] | growth AUC [2] |
| --- | --- | --- |
| CCCCc1c(C)nc(N(C)C)[nH]c1=O | 0.959 | 1.02 |
| O=C(NC(=O)c1ccccc1Cl)Nc1ccc(OC(F)(F)F)cc1 | 0.918 | 0.951 |
| C[C@@H](Oc1ccc(Oc2nc3ccc(Cl)cc3o2)cc1)C(=O)O | 1.04 | 0.925 |
| CCOC1Oc2ccc(OS(C)(=O)=O)cc2C1(C)C (stereo unspecified) | 0.924 | 0.964 |
| CNC(=O)Oc1cccc2ccccc12 | 0.973 | 1.03 |
| ClCC(Br)CBr (stereo unspecified) | 1 | 0.973 |
| Nc1c(Cl)c(F)nc(OCC(=O)O)c1Cl | 1 | 1 |
| O=C(NC(=O)c1c(F)cccc1F)Nc1ccc(OC(F)(F)C(F)OC(F)(F)F)c(Cl)c1 (stereo unspecified) | 1.06 | 1.01 |
| COCC(=O)N(c1c(C)cccc1C)N1CCOC1=O | 0.994 | 1 |
| CC(C)Nc1nc(Cl)nc(NC(C)C)n1 | 0.962 | 0.99 |
| CCOP(=O)(OCC)O/C(=C/Br)c1ccc(Cl)cc1Cl | 0.995 | 0.975 |
| CCN(C(=O)n1nnn(-c2ccccc2Cl)c1=O)C1CCCCC1 | 0.938 | 0.971 |
| CCOP(=S)(OCC)Oc1ccc(Cl)cc1Cl | 1.05 | 1.04 |
| CCc1nn(C)c(C(=O)NCc2ccc(Oc3ccc(C)cc3)cc2)c1Cl | 0.924 | 0.986 |
| ClC1=C(Cl)C2(Cl)[C@H]3[C@H]4O[C@H]4[C@H](Cl)[C@H]3C1(Cl)C2(Cl)Cl (single isomer, unassigned; isomer a) | 0.954 | 0.976 |
| COc1cc(OC)nc(Sc2cccc(Cl)c2C(=O)O)n1 | 0.984 | 0.973 |
| CC#Cc1cc(C)nc(Nc2ccccc2)n1 | 1.01 | 1.01 |
| O=S(=O)(Oc1ccc(Cl)cc1)c1ccc(Cl)cc1 | 0.948 | 0.983 |
| CC(C)=CC1C(C(=O)OCc2cccc(Oc3ccccc3)c2)C1(C)C (mixture of isomers) | 0.908 | 0.951 |
| O=C(NC(=O)c1c(F)cccc1F)Nc1cc(Cl)c(OC(F)(F)C(F)F)c(Cl)c1 | 0.977 | 0.962 |
| CC(C)(C)C(O)C(Oc1ccc(-c2ccccc2)cc1)n1cncn1 (mixture of isomers) | 1.02 | 1.01 |
| CCOP(=S)(OCC)Oc1cc(Cl)c(Br)cc1Cl | 0.948 | 0.958 |
| CC(=NCc1ccc(Cl)nc1)NC#N | 0.997 | 1 |
| CCNc1nc(NCC)nc(SC)n1 | 1.08 | 0.978 |
| COP1(=S)OCc2ccccc2O1 (stereo unspecified) | 0.943 | 1.01 |
| COP(=O)(OC)Oc1ccc([N+](=O)[O-])cc1 | 1.04 | 1.03 |

| Compound | growth AUC [1] | growth AUC [2] |
| --- | --- | --- |
| CCOP(=S)(OCC)Oc1nc(Cl)n(C(C)C)n1 | 1.02 | 1 |
| C=CC(N)=O | 1.01 | 1.01 |
| CC(Oc1ccc(Oc2ccc(C(F)(F)F)cn2)cc1)C(=O)O (stereo unspecified) | 0.908 | 0.93 |
| O=C(OC1CCCCC1)c1ccccc1C(=O)OC1CCCCC1 | 0.983 | 1 |
| C=CCC1=C(C)C(OC(=O)C2C(C=C(C)C)C2(C)C)CC1=O (mixture of isomers) | 0.924 | 0.953 |
| O=S(=O)(c1ccccc1)c1ccccc1 | 0.956 | 0.943 |
| O=P(Oc1ccccc1)(Oc1ccccc1)Oc1ccccc1 | 0.937 | 0.957 |
| CC(C)[C@H](C(=O)O[C@H](C#N)c1cccc(Oc2ccccc2)c1)c1ccc(Cl)cc1 | 0.913 | 0.948 |
| ClC1C(Cl)C(Cl)C(Cl)C(Cl)C1Cl (stereo unspecified) | 1.03 and 1.04 and 0.953 | – |
| NCCO.O=C(O)c1nc(Cl)ccc1Cl | 1.03 | 1.05 |
| CC1=C(C(=O)Nc2ccccc2)S(=O)(=O)CCO1 | 0.989 | 0.979 |
| CCC(C)c1cc([N+](=O)[O-])cc([N+](=O)[O-])c1OC(=O)C=C(C)C (stereo unspecified) | 0.948 | 0.872 |
| CP(=O)(O)CCC(N)C(=O)[O-].[NH4+] (stereo unspecified) | 1.06 | 1.01 |
| CCOP(=O)(SC(C)CC)N1CCSC1=O (stereo unspecified) | 1.03 | 1.02 |
| CNC(=O)Oc1ccccc1C(C)C | 1.06 | 1.04 |
| O=CNC(N1CCN(C(NC=O)C(Cl)(Cl)Cl)CC1)C(Cl)(Cl)Cl (stereo unspecified) | 0.934 | 0.982 |
| C=CCN=C=S | 0.986 | 0.994 |
| OC(Cc1ccccc1Cl)(Cn1[nH]cnc1=S)C1(Cl)CC1 (stereo unspecified) | 0.978 | 0.959 |
| C1CCC(NC2CCCCC2)CC1.O=NO | 1 | 0.986 |
| CO/C=C(/C(=O)OC)c1ccccc1Oc1cc(Oc2ccccc2C#N)ncn1 | 0.961 | 0.991 |
| CC(C)(O)C(Cl)(Cl)Cl.CC(C)(O)C(Cl)(Cl)Cl.O | 1.01 | 1.05 |
| CCOc1cc(OP(=S)(OC)OC)nc(CC)n1 | 0.98 | 0.983 |
| CCCCCCCC(=O)Oc1c(I)cc(C#N)cc1I | 0.957 | 0.805 |
| COc1ncc(F)c2nc(S(=O)(=O)Nc3c(F)cccc3F)nn12 | 1.02 | 1 |
| CCOC(=O)CC(SP(=O)(OC)OC)C(=O)OCC (stereo unspecified) | 0.997 | 1.01 |
| c1cc2c3c(cccc3c1)CC2 | 0.998 | 1.01 |

| Compound | growth AUC [1] | growth AUC [2] |
| --- | --- | --- |
| Cc1cc(C)c(C2=C(OC(=O)CC(C)(C)C)C3(CCCC3)OC2=O)c(C)c1 | 0.989 | 0.991 |
| COc1nc(C)nc(NC(=O)NS(=O)(=O)c2ccccc2CCC(F)(F)F)n1 | 0.98 | 0.989 |
| COP(=S)(OC)Oc1ccc(S(=O)(=O)N(C)C)cc1 | 0.971 | 1.04 |
| CCCCOC(=O)c1ccccc1C(=O)OCCCC | 0.953 | 1.02 |
| N#Cc1c[nH]cc1-c1cccc2c1OC(F)(F)O2 | 1.07 | 0.962 |
| ClC1=C(Cl)C2(Cl)C3COCC3C1(Cl)C2(Cl)Cl (stereo unspecified) | 1.08 | 0.915 |
| COC(=O)/C=C(/C)OP(=O)(OC)OC | 1.02 and 0.985 | 0.944 and 1 |
| CCCCOC(=O)N(C)SN(C)C(=O)Oc1cccc2c1OC(C)(C)C2 | 0.992 | 1.02 |
| CCOP(=S)(Oc1ccc([N+](=O)[O-])cc1)c1ccccc1 (stereo unspecified) | 1.04 | 1.04 |
| C=C(C)CN(CC)c1c([N+](=O)[O-])cc(C(F)(F)F)cc1[N+](=O)[O-] | 1.01 | 0.989 |
| Cc1cccc2sc3nncn3c12 | 0.976 | 1.02 |
| O=c1oc2ccccc2c(O)c1C(CC(O)c1ccc(-c2ccc(Br)cc2)cc1)c1ccccc1 (stereo unspecified) | 0.654 (active) | 0.553 (active) |
| CNC(=O)Oc1cc(C)c(S(C)=O)c(C)c1 (stereo unspecified) | 0.965 | 1.01 |
| COC(=O)Nc1nc2ccccc2[nH]1 | 1 | 0.971 |
| CCN(Cc1ccc(Cl)nc1)/C(=C/[N+](=O)[O-])NC | 1 | 1 |
| C=CCC1=C(C)C(OC(=O)[C@@H]2[C@@H](C=C(C)C)C2(C)C)CC1=O (stereo partly specified) | 1.05 | 1.01 |
| COP(=O)(OC)OC(Br)C(Cl)(Cl)Br (stereo unspecified) | 1.01 | 0.956 |
| COP(=S)(OC)SCn1nnc2ccccc2c1=O | 1.09 | 0.969 |
| COC(=O)c1ccccc1CS(=O)(=O)NC(=O)Nc1nc(OC)cc(OC)n1 | 0.964 | 1.01 |
| OC(Cn1cncn1)(c1ccc(F)cc1)c1ccccc1F (stereo unspecified) | 0.966 | 1.01 |
| CCOP(=S)(OCC)SCS(=O)C(C)(C)C (stereo unspecified) | 1.04 | 1.04 |
| O=c1oc2ccccc2c(O)c1C1CC(c2ccc(-c3ccccc3)cc2)Cc2ccccc21 (stereo unspecified) | 0.711 (active) | 0.709 (active) |
| CCS(=O)(=O)c1cccnc1S(=O)(=O)NC(=O)Nc1nc(OC)cc(OC)n1 | 1 | 0.93 |
| CCOC(=O)c1cn2nc(OP(=S)(OCC)OCC)cc2nc1C | 0.981 | 0.981 |
